ALOX12 inh: blocks human arachidonate 12S-lipoxygenase; P18054; purified 12hLO, xylenol orange hydroperoxide absorbance; Potency, µM (series often up to 108 µM), inactives show at the top dose activity change, negative = inhibition, usual class: inhibitors; 580,000 compounds, 1.1% hits; further: potency means the concentration at half of the fitted maximal effect
Target sequence (P18054 whole entry, looked up): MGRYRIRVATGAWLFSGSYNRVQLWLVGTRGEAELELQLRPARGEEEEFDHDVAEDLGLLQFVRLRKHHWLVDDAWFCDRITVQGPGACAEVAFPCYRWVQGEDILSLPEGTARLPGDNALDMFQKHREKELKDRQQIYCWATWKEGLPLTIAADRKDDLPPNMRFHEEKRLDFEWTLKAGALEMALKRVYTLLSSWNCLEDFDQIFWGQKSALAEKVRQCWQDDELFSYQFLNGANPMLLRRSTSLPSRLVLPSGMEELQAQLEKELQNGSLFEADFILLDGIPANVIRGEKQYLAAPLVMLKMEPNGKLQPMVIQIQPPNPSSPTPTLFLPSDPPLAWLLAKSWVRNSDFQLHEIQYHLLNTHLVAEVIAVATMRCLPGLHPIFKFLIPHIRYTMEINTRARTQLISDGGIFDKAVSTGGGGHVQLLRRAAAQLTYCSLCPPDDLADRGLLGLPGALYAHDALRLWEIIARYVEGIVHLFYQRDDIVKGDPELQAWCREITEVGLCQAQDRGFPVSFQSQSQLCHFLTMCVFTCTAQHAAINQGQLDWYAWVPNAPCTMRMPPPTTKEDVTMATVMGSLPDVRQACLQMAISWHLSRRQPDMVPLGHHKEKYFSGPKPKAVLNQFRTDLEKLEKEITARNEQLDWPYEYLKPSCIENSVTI
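Hydroperoxide product was detected by ferrous iron/xylenol orange as the 573 to 405 nm absorbance ratio. Arachidonic acid at 40 uM (final) was turned over for 30 min at room temperature by 150 nM human 12hLO, pH 7.0 Hepes buffer, after 15 min compound preincubation.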
DT40 TDP1 no CPT: qHTS for Inhibitors of human tyrosyl-DNA phosphodiesterase 1 (TDP1): qHTS in cells in absence of CPT; Potency, µM (titrated, usually from 46.2 µM), inactives show at the highest dose activity change, negative = growth inhibition, hits mostly inhibitors; AID 686978, 2013; DT40 Tdp1-/- hTDP1 cells, no CPT, ATP luminescence, 48 h; 420,000 compounds, 15% hits; further: potency means the concentration at half of the fitted maximal effect; nearly all actives have a fitted effect of over 55% in size
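Seeded 400 DT40-hTDP1 cells/well (vehicle DMSO, no 20 nM CPT); pinned compounds; ≥48 hr at 37 °C; CellTiter-Glo luminescence as viability measure.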
HT1080NT lethal: kills 2HG-producing HT-1080-NT fibrosarcoma cells | AID 686970 | HT-1080-NT fibrosarcoma viability, CellTiter-Glo ATP luminescence, 48 h | Potency, µM (titrated, usually from 46.1 µM), for the others: at the highest dose activity, negative = less viability, usual class: cytotoxic | 360,000 compounds, 1.6% hits;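 further: NT is the 2HG producing partner of a matched IDH1 knockdown line; potency means the concentration at half of the fitted maximal effect; 0% = DMSO-treated cells and -100% = media-only wells without cells; nearly all actives have a fitted effect of over 55% in size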
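Compounds were tested in concentration-response format on HT-1080-NT cells for 48 hours at 37 degrees C. Cell viability came from CellTiter-Glo luminescence; curves were classified by r2, response magnitude and activity.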
DT40 TDP1 CPT: growth inhibition of DT40 Tdp1-/-;hTDP1 cells with camptothecin (screen for TDP1 inhibitors). chicken DT40 Tdp1-/-;hTDP1 cells + 20 nM CPT, ATP luminescence, 48 h. Potency, µM (doses to about 46.2 µM), for inactives: at the top dose activity change, negative = growth inhibition, actives largely listed as inhibitors. 420,000 compounds, 12% hits. AID 686979; further: potency means the concentration at half of the fitted maximal effect; nearly all actives have a fitted effect of over 55% in size
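Chicken DT40 Tdp1-/- cells stably complemented with human TDP1 were seeded at 400 cells/well in medium containing 20 nM camptothecin, exposed to pin-transferred compounds, and grown at 37 °C for at least 48 hr. Viability was read as ATP luminescence.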
HT1080 IDH1KD tx: kills HT-1080 cells with IDH1 knockdown | HT-1080 IDH1 knockdown viability, ATP luminescence, 48 h | Potency, µM (titrated, usually from 46.1 µM), for the others: top-dose activity, negative = toxicity, most hits filed as cytotoxic | 360,000 compounds, 2% hits | AID 686971;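 further: potency means the concentration at half of the fitted maximal effect; 0% = DMSO wells and -100% = cell-free medium wells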
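CellTiter-Glo luminescence after 48 h compound exposure at 37 degrees C of IDH1-knockdown HT-1080 cells in 5% FBS RPMI. %Activity scaled between DMSO wells and cell-free media wells, with curves fitted and assigned curve classes.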
IL1B secr inh: inflammasome signaling inhibition, IL-1 beta readout; THP-1 LPS/ATP IL-1B secretion, AlphaLISA, 16 h; active compounds read low; activity change, % at 57.5 µM; 360,000 compounds, 4.7% hits; in the data active means activity change below about -50%; inconclusive means mostly about -30% to -49%
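Secreted IL-1B measured by AlphaLISA bead assay after 16 h compound exposure of THP-1 cells; compounds (final up to 57.5 uM) added 1 h before LPS (250 ng/mL) and ATP (1.25 mM) stimulation; lower signal means less secretion.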
Active calls of the source: *; u = inconclusive; x = no result shown; [ ] = another dose, or the depositor's remark. Only a selection was taken, and hits are over-represented in it overall. Unless noted, the call rests on the fitted dose curve; in most records, active means well fitted curve in the direction sought with a large enough effect; inconclusive means small, poorly fitted or top-dose-only effect, or another doubt; inactive means no such curve, though single readings can be large; an effect the other way counts as inactive or inconclusive. Unless noted, on the % scale 0 is the no-effect control and ±100 the full control effect.

SMILES	ALOX12 inh	DT40 TDP1 no CPT	HT1080NT lethal	DT40 TDP1 CPT	HT1080 IDH1KD tx	IL1B secr inh
COc1cccc(CCNC(=O)c2c(O)nc3ccccn3c2=O)c1	0%	21µM*	x	23µM*	x	x
COc1ccc(NC(=O)Nc2cccs2)cn1	u	18µM*	12%	13µM*	6%	-6
COc1cc(F)ccc1-c1cc(C(=O)NCc2ccc(C(F)(F)F)cc2)[nH]n1	-6%	u	-19%	u	-27%	-26
CCc1ccccc1NC(=O)C1COc2ccccc2O1 (stereo not given)	0%	-2%	u	2%	14%	-2
O=C(/C=C/c1ccc(Cl)cc1Cl)c1nc2ccccc2[nH]1	0%	u	u	12µM*	u	-5
O=C(NCc1ccc(F)cc1)c1cc(C2CCCCN2C(=O)OCCF)on1 (stereo not given)	-23%	u	5%	u	10%	-3
CCN(CC)c1ccc(NC(=O)CN2CCN(c3ccccc3F)CC2)cc1	0%	u	-6%	u	-2%	-9
O=C(c1ccccc1)N1N=C(c2ccc(F)cc2)CC1c1ccc2nccnc2c1 (stereo not given)	4%	x	x	x	x	x
CNC(=S)N(Cc1cccs1)Cc1cc2ccc(OC)cc2[nH]c1=O	-28%	18µM*	-7%	u	-18%	-10
COc1cccc(OC)c1C(=O)NC(=S)Nc1ccc2c(c1)C(=O)N(C)C2=O	u	u	3%	u	-1%	2
CCc1cc(C(=O)Nc2c(C)nn(Cc3ccccc3Cl)c2C)no1	-7%	u	x	u	x	x
O=C(OCc1cn([C@H]2CN(CC3CCCCC3)[C@@H](c3ccccc3)C[C@@H]2O)nn1)c1ccccc1	22%	u	9%	u	15%	25
CCCCN1C(=O)C(O)(c2ccccc2)c2cc(Br)ccc21 (stereo not given)	u	4%	2%	u	14%	-14
O=C(CCC1CCCC1)Nc1ccc(C(=O)NCc2cccnc2)cc1	-18%	u	5.2µM*	15µM*	6.5µM*	-11
COc1ccc(C)cc1NC(=O)COC(=O)c1c(-c2ccccc2)noc1C	u	23µM*	-3%	23µM*	-8%	u
COc1ccc(-c2nc(C3CC3)nc3c2CCN([S+](=O)([O-])c2cccs2)CC3)cc1	12%[6.33 µM]	x	x	x	x	x
O=[S+]([O-])(Nc1ccccc1)c1ccc2c(c1)OCCN(Cc1cscn1)C2	-10%[176 µM]	x	x	x	x	x
Cc1cc(-c2ccnc(-n3ncc(C(=O)NCc4cccnc4)c3C3CC3)n2)c(C)s1	5%	u	x	-12%[9.04 µM]	x	x
COc1cc(-c2onc(C)c2C(=O)N2CCC(Cc3ccc4c(c3)OCO4)CC2)cc(OC)c1OC	12%	x	x	x	x	x
C=CCc1c(C)nc(Nc2nc(C)c3ccc(C)cc3n2)[nH]c1=O	-1%	x	x	x	x	x
NS(=O)(=O)c1cccc(Nc2nc3ccccc3nc2NS(=O)(=O)c2ccc(Cl)cc2)c1	u	-17%	18µM*	-23%	21µM*	u
c1ccc2c(c1)ccn2-n1ccc2ccccc21	x	13µM*	x	-54%	x	x
Cc1cccc(C)c1Nc1c(-c2ccccc2Cl)nc2cnccn12	-18%	21µM*	x	u	x	x
CN(CC(=O)NC1(C)CCS(=O)(=O)C1)Cc1ccc(Cl)cc1Cl (stereo not given)	-34%	x	x	x	x	x
COc1ccc(CCC(=O)NCCC2CCN(C(=O)Nc3cc(F)ccc3F)CC2)cc1	16%	x	x	x	x	x
SMILES	ALOX12 inh	DT40 TDP1 no CPT	HT1080NT lethal	DT40 TDP1 CPT	HT1080 IDH1KD tx	IL1B secr inh
C=CCn1c(SCC(=O)N2CCN(C(=O)OCC)CC2)nc2c([nH]c3ccccc32)c1=O	2%	16µM*	-1%	u	5%	1
COc1ccc2c(=O)cc(-c3ccccc3F)oc2c1	130%	21µM*	-16%	u	-10%	-61*
CC1CCC2(CC1)NC(=O)N(CC(=O)Nc1cccc(S(=O)(=O)N3CCCCC3)c1)C2=O (stereo not given)	155%	23µM*	-13%	u	-22%	-4
CC(=O)c1ccc(N2CCC(c3cc(-c4ccc(Cl)cc4)n[nH]3)CC2)c([N+](=O)[O-])c1	x	4.6µM*	u	7.3µM*	u	25
Cc1cccc(C2CC(=O)Nc3cc4c(cc32)OCO4)c1 (stereo not given)	-10%	21µM*	x	u	x	x
CCCCN(CCCC)C(=O)c1csc(Br)c1	-39%	x	x	x	x	x
COCCNC(=O)/C(=C/c1ccccc1Cl)c1ccccc1	-16%	u	-1%	29µM*	-4%	u
CC(C)CC(=O)NC(=S)Nc1ccc(N2CCN(C(=O)c3cccs3)CC2)cc1	u	21µM*	u	u	u	-58*
O=C(NCc1ccco1)C1(c2ccccc2)CCCC1	-7%	7.1µM*	-26%	10µM*	3%	-1
CCCCN(CCCNC(=O)c1ccc(CS(=O)(=O)c2c(Cl)cccc2Cl)o1)Cc1ccccc1	11%	u	u	u	-21%	-4
CCOC(=O)c1cnc2ccccc2c1N1CCC(C(=O)OC)CC1	-3%	x	x	x	x	x

Assay outcomes from PubChem BioAssay.
